In the supplement of paper PMC11732987, “Enantioselective OTUD7B fragment discovery through chemoproteomics screening and high-throughput optimisation” (Communications Chemistry, 2025):

What was measured:
Assay in all cases: log2 ratio of Biotin-Ahx-Ub-VS probe labelling (fragment/DMSO); higher = less target engagement (more negative = stronger competition), active = hit call of the paper (q ≤ 0.05, log2 ratio ≤ -1)
Settings in all cases: compound concentration: 200 uM; treatment time: 3 h
USP34 = USP34 (UniProt Q70CQ2)
Chain of USP34 (Q70CQ2 whole entry, the tested form may be a part): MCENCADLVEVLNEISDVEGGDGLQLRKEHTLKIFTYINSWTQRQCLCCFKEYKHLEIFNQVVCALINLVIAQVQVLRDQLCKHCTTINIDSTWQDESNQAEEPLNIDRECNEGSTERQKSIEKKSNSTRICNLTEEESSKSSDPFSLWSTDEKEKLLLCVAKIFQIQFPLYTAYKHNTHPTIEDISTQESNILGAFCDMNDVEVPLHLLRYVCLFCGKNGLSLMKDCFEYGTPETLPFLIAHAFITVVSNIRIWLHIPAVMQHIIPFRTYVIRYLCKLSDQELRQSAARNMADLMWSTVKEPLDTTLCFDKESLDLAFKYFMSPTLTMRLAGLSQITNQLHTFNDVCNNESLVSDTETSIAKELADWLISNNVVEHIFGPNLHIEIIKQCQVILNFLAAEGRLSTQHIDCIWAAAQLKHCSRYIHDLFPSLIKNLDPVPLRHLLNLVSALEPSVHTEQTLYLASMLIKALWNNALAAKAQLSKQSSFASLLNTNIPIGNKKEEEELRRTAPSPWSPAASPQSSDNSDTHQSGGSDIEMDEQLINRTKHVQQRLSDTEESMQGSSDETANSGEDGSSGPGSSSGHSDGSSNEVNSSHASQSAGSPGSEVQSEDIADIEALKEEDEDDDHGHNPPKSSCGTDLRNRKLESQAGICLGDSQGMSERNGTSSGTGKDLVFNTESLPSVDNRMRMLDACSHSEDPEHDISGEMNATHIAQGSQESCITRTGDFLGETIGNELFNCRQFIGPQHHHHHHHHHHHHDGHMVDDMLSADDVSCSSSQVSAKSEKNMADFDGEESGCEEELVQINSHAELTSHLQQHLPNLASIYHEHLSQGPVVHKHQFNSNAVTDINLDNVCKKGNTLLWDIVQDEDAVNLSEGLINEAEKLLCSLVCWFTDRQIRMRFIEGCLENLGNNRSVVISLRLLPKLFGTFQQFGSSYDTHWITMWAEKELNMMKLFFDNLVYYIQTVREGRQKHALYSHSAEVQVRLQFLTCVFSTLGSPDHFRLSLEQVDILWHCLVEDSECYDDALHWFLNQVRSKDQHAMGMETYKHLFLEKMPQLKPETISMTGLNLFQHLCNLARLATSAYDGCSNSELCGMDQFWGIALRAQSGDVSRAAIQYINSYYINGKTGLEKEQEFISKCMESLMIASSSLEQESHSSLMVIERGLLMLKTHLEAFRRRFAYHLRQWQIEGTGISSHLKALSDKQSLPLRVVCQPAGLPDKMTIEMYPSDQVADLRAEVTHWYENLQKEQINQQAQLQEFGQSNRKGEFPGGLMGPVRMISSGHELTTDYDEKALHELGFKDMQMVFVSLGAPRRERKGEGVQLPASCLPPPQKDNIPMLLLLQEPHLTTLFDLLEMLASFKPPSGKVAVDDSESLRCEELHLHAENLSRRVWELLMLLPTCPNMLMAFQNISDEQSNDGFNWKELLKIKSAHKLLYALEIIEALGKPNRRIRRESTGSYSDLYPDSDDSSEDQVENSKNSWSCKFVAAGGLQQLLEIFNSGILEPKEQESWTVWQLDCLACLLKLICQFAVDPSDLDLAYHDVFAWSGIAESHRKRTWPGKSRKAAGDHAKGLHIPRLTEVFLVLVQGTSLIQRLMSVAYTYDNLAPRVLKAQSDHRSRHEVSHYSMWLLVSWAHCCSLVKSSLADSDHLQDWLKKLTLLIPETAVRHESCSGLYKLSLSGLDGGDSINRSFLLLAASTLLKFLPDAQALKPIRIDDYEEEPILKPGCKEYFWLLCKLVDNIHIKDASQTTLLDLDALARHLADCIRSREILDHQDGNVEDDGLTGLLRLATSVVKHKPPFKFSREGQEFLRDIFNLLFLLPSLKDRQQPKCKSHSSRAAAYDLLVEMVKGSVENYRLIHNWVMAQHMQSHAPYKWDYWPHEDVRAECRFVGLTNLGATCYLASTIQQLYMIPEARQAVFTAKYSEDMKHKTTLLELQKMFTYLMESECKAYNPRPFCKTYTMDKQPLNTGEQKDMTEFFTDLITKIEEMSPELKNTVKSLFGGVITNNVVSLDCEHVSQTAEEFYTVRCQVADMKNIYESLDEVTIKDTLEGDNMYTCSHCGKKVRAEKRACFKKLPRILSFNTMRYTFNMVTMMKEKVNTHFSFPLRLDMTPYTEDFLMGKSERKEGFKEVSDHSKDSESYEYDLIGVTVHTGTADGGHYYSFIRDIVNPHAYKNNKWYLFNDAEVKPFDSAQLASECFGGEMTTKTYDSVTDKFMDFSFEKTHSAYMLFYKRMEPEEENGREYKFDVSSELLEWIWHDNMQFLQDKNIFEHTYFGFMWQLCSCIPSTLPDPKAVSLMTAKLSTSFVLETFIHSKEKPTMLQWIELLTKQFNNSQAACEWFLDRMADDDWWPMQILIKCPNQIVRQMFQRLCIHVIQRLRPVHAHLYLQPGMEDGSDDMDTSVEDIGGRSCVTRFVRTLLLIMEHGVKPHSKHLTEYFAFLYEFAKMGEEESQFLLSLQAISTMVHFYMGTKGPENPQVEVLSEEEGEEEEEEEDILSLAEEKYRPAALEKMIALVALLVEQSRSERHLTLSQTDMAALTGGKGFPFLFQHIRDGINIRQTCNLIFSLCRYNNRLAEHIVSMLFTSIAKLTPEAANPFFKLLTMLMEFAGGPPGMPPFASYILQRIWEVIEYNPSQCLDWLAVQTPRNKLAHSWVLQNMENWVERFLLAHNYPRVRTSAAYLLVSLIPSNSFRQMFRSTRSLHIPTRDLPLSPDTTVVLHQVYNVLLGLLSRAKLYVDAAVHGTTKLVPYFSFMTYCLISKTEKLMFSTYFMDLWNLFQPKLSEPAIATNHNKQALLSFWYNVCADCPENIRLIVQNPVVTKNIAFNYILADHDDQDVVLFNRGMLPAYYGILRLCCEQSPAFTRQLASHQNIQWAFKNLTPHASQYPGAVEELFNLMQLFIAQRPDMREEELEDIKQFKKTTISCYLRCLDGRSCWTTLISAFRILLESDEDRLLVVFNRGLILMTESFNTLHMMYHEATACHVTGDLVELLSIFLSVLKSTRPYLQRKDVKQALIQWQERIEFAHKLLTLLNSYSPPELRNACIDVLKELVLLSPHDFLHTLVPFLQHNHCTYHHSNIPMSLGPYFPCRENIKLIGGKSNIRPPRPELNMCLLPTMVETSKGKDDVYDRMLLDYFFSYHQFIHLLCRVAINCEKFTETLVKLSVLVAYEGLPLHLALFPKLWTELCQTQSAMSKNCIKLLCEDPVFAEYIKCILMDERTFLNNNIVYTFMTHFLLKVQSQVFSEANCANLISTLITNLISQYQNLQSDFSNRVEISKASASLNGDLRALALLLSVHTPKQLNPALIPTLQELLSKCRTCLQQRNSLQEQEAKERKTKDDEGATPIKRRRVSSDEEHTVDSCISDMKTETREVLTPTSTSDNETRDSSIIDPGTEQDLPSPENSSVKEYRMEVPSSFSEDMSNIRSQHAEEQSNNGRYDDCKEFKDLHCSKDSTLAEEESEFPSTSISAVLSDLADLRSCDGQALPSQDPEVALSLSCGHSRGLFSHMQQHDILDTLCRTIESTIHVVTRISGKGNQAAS
In short: (§1)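 HEK293T lysate, 495 µg per sample in Tris/CHAPS/IGEPAL buffer with protease inhibitors, was treated in triplicate with fragment at 200 µM or vehicle for 3 h and then with Biotin-Ahx-Ub-VS at 0.5 µM final for 1 h. Labelled DUBs were NeutrAvidin-enriched, digested with LysC and trypsin, and run by diaPASEF LC-MS/MS. Spectronaut label-free quantities were global-median-normalised, and values are average log2 fragment/vehicle ratios by unpaired t-test on proteins with ≥2 unique peptides.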

USP36 = biological target: T1, USP36 (UniProt Q9P275)
T1 sequence (whole entry): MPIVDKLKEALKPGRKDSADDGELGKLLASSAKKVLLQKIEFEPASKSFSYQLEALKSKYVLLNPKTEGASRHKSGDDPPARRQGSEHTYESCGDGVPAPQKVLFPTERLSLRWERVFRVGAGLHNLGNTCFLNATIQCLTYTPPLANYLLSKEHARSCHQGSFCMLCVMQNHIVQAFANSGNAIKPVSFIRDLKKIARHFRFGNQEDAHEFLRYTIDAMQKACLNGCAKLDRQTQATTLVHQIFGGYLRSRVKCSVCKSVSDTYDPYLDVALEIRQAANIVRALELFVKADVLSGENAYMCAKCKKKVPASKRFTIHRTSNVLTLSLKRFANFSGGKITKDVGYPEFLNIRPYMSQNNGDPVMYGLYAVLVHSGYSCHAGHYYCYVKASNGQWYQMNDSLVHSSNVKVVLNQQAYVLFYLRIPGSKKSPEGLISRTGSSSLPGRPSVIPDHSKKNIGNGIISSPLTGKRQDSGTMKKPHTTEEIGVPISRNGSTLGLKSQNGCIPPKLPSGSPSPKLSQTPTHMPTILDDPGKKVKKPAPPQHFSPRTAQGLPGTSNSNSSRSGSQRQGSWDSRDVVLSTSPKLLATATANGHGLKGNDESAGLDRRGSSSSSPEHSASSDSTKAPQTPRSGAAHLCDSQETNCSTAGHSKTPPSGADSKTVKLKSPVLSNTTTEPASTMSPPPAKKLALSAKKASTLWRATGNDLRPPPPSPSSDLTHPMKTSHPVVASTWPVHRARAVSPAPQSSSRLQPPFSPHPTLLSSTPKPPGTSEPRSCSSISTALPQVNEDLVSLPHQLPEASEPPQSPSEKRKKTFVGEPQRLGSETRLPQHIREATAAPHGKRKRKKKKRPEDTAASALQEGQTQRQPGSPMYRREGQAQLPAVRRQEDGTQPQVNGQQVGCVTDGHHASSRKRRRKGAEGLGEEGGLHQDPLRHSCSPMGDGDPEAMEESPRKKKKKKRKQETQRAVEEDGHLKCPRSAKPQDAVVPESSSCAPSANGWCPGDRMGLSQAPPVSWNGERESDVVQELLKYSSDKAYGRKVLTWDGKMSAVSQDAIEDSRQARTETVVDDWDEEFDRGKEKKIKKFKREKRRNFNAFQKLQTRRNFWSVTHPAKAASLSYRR
In short: as §1

USP38 = biological target: T2, USP38 (UniProt Q8NB14)
T2 sequence (whole entry): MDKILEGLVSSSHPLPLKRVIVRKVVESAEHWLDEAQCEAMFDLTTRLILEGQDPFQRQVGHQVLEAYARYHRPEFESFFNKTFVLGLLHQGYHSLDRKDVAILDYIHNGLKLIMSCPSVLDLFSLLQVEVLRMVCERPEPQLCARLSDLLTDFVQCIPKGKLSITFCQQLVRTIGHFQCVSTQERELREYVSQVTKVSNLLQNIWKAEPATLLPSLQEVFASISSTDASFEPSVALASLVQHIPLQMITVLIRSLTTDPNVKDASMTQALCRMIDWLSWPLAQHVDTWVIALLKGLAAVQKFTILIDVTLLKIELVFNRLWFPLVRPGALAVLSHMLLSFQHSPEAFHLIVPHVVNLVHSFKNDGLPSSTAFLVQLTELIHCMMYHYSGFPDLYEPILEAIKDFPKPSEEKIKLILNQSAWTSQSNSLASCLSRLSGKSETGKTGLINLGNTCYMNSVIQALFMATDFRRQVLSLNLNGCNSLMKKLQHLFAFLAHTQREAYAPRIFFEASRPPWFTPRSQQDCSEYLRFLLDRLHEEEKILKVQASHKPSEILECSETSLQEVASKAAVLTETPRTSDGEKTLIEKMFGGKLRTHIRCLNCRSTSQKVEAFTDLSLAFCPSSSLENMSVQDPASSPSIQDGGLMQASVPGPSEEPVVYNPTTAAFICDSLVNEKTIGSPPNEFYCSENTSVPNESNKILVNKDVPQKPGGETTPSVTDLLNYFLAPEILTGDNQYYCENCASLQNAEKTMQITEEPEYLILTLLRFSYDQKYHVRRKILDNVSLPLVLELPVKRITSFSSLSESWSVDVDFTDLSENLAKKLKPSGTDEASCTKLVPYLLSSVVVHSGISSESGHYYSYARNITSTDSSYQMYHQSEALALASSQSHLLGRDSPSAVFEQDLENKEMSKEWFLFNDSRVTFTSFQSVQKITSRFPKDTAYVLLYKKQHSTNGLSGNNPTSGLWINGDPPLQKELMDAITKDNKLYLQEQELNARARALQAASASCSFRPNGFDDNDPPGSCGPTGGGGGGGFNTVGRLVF
In short: as §1

USP39 = biological target: T3, USP39 (UniProt Q53GS9)
T3 sequence (whole entry): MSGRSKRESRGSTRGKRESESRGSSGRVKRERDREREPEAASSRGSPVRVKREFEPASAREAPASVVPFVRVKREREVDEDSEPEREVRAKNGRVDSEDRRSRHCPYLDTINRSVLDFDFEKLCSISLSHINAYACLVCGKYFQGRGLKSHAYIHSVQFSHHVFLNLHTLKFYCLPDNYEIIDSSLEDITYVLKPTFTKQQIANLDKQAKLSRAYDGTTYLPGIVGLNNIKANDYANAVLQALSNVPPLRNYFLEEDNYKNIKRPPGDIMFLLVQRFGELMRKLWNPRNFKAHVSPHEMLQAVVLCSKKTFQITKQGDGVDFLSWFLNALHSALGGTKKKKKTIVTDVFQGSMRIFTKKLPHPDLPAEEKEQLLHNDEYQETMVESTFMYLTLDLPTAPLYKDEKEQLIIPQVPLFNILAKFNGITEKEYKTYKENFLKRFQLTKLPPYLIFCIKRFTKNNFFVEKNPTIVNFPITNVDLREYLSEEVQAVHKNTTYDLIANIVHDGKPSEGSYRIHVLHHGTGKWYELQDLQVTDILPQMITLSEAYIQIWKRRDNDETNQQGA
In short: as §1

USP4 = biological target: T4, USP4 (UniProt Q13107)
T4 sequence (whole entry): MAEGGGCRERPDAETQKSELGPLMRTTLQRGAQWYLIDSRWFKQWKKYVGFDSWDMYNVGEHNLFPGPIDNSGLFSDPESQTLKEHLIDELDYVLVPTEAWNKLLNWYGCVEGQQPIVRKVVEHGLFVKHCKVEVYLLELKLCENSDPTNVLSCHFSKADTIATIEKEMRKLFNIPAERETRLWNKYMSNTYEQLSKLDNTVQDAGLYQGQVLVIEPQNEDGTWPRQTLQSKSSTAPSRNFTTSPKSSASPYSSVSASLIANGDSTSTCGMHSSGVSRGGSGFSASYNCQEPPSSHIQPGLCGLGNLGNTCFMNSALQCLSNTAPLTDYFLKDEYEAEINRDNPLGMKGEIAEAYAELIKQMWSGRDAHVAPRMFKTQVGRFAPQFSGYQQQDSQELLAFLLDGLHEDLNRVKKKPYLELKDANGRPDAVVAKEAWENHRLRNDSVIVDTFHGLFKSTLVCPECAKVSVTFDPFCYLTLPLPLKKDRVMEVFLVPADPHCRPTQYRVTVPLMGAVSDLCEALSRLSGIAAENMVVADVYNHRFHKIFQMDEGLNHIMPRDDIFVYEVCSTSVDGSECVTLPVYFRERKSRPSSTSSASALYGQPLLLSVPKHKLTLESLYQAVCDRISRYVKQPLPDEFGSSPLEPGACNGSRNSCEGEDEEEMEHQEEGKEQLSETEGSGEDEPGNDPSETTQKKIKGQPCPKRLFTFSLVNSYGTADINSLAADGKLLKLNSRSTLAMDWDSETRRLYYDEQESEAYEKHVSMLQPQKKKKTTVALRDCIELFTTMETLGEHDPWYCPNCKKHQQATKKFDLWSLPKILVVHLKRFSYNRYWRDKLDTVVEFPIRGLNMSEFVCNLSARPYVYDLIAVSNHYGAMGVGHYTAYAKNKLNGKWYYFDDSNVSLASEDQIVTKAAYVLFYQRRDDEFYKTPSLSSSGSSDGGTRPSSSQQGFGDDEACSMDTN
In short: as §1

Measured: log2 ratio of Biotin-Ahx-Ub-VS probe labelling

O=C(CCl)Nc1ccccc1C(F)(F)F
inactive: USP34 -0.296 | USP36 0.187 | USP38 -0.0183 | USP39 0.198 | USP4 -0.1
